# Results as given in the supplement of paper PMC8728848.
# Shown is part of a subset that was picked to be rich in the strongest signals.
# B1: Epa6 (Candida glabrata), Q6DTM7_CANGB (protein)
# chain: MGSSHHHHHHSSGLVPRGSHMKDDYSSSLSNNNLGWTDPTEFPLGCSPNVTTPKNGLSMELYSYDYLKSGSNPCWDAAYLDPNYPRTGYKSHRLLAKVENVAGNINFYYHAPMGCTSLFDTLPQAYNYRTPLTMTNFTMLLYGYFKPKVTGYHTFTISADDLLFVNFGAGNAFDCCKRESSADDFGNYQAYAVWGSQTAKDDLTVHLDAGLYYPIRIFFNNRDNDGALSLTLKTESDPNPVIDFSDYFYSFDDTKDGCPGLVSYDTS
# What was measured:
# Assay in all cases: glycan array binding signal (z-score within array); higher = stronger binding
# Details in all cases: glycan notation: IUPAC condensed, linker removed
# GalNAc(b1-4)GlcNAc = target: GalNAc(b1-4)GlcNAc
# Method in brief: (§1)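 The binding signal is a Z-score computed within each array. Data were drawn from 3228 arrays in the Consortium for Functional Glycomics database, restricted to those with a known protein sequence. Scores were averaged over arrays of the same protein sequence at different concentrations or buffers, and over linkers, and negative values can be taken as non-binding.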
# GalNAc3S(b1-4)GlcNAc = target: GalNAc3S(b1-4)GlcNAc
# Method in brief: as §1
# Glc(a1-6)Glc(a1-6)Glc = target: Glc(a1-6)Glc(a1-6)Glc
# Method in brief: as §1
# [1] = target: GlcNAc(a1-4)Gal(b1-3)GlcNAc
# Method in brief: as §1
# [2] = target: GlcNAc(a1-4)Gal(b1-4)GalNAc
# Method in brief: as §1
# [3] = target: GlcNAc(b1-3)Gal(b1-4)GlcNAc(b1-3)Gal(b1-4)GlcNAc(b1-2)Man(a1-3)[GlcNAc(b1-3)Gal(b1-4)GlcNAc(b1-3)Gal(b1-4)GlcNAc(b1-2)Man(a1-6)]Man(b1-4)GlcNAc(b1-4)[Fuc(a1-6)]GlcNAc
# Method in brief: as §1
# GlcNAc(b1-3)Man = target: GlcNAc(b1-3)Man
# Method in brief: as §1
# [4] = target: GlcNAc(b1-4)Gal(b1-4)GlcNAc
# Method in brief: as §1
# [5] = target: Man(a1-3)[Man(a1-6)]Man(a1-6)[Man(a1-3)]Man
# Method in brief: as §1
# Man(b1-4)GlcNAc = target: Man(b1-4)GlcNAc
# Method in brief: as §1
# [6] = target: Neu5Ac(a2-3)Gal(b1-3)GlcNAc(b1-4)Gal(b1-4)Glc
# Method in brief: as §1
# [7] = target: Neu5Ac(a2-3)Gal(b1-4)GlcNAc(b1-2)[Neu5Ac(a2-3)Gal(b1-4)GlcNAc(b1-4)]Man(a1-3)[GlcNAc(b1-4)][Neu5Ac(a2-3)Gal(b1-4)GlcNAc(b1-4)Man(a1-6)]Man(b1-4)GlcNAc(b1-4)GlcNAc
# Method in brief: as §1
# [8] = target: Neu5Ac(a2-3)Gal(b1-4)GlcNAc(b1-3)Gal
# Method in brief: as §1
# [9] = target: Neu5Ac(a2-3)Gal(b1-4)GlcNAc6S
# Method in brief: as §1
# [10] = target: Neu5Ac(a2-3)Gal(b1-4)[Fuc(a1-3)]GlcNAc6S
# Method in brief: as §1
# [11] = target: Neu5Ac(a2-6)Gal(b1-4)GlcNAc(b1-2)Man(a1-3)Man(b1-4)GlcNAc(b1-4)GlcNAc
# Method in brief: as §1
# [12] = target: Neu5Ac(a2-6)Gal(b1-4)GlcNAc(b1-2)Man(a1-3)[Gal(b1-4)GlcNAc(b1-2)Man(a1-6)]Man(b1-4)GlcNAc(b1-4)GlcNAc
# Method in brief: as §1
# [13] = target: Neu5Ac(a2-6)Gal(b1-4)GlcNAc(b1-2)[Neu5Ac(a2-6)Gal(b1-4)GlcNAc(b1-4)]Man(a1-3)[GlcNAc(b1-4)][Neu5Ac(a2-6)Gal(b1-4)GlcNAc(b1-2)[Neu5Ac(a2-6)Gal(b1-4)GlcNAc(b1-6)]Man(a1-6)]Man(b1-4)GlcNAc(b1-4)GlcNAc
# Method in brief: as §1
# [14] = target: Neu5Ac(a2-6)Gal(b1-4)GlcNAc(b1-2)[Neu5Ac(a2-6)Gal(b1-4)GlcNAc(b1-6)]Man(a1-6)[Neu5Ac(a2-6)Gal(b1-4)GlcNAc(b1-2)Man(a1-3)][GlcNAc(b1-4)]Man(b1-4)GlcNAc(b1-4)GlcNAc
# Method in brief: as §1
# [15] = target: Neu5Ac(a2-6)Gal(b1-4)GlcNAc(b1-3)Gal(b1-4)GlcNAc(b1-6)[Gal(b1-3)]GalNAc
# Method in brief: as §1
# [16] = target: Neu5Ac(a2-8)Neu5Ac(a2-3)Gal(b1-4)Glc
# Method in brief: as §1
# [17] = target: Neu5Gc(a2-3)Gal(b1-3)[Fuc(a1-4)]GlcNAc
# Method in brief: as §1
# [18] = target: Neu5Gc(a2-3)Gal(b1-4)GlcNAc(b1-3)Gal(b1-4)GlcNAc(b1-2)Man(a1-3)[Neu5Gc(a2-3)Gal(b1-4)GlcNAc(b1-3)Gal(b1-4)GlcNAc(b1-2)Man(a1-6)]Man(b1-4)GlcNAc(b1-4)GlcNAc
# Method in brief: as §1
# Neu5Gc(a2-6)GalNAc = target: Neu5Gc(a2-6)GalNAc
# Method in brief: as §1
binder,measurement,setting,value
B1,glycan array binding signal (z-score),GalNAc(b1-4)GlcNAc,-0.234
same,glycan array binding signal (z-score),GalNAc3S(b1-4)GlcNAc,-0.313
same,glycan array binding signal (z-score),Glc(a1-6)Glc(a1-6)Glc,-0.312
same,glycan array binding signal (z-score),[1],-0.306
same,glycan array binding signal (z-score),[2],-0.297
same,glycan array binding signal (z-score),[3],-0.255
same,glycan array binding signal (z-score),GlcNAc(b1-3)Man,-0.263
same,glycan array binding signal (z-score),[4],-0.357
same,glycan array binding signal (z-score),[5],-0.281
same,glycan array binding signal (z-score),Man(b1-4)GlcNAc,-0.332
same,glycan array binding signal (z-score),[6],-0.269
same,glycan array binding signal (z-score),[7],-0.343
same,glycan array binding signal (z-score),[8],-0.336
same,glycan array binding signal (z-score),[9],-0.347
same,glycan array binding signal (z-score),[10],-0.347
same,glycan array binding signal (z-score),[11],-0.325
same,glycan array binding signal (z-score),[12],-0.301
same,glycan array binding signal (z-score),[13],-0.311
same,glycan array binding signal (z-score),[14],-0.33
same,glycan array binding signal (z-score),[15],0.25
same,glycan array binding signal (z-score),[16],-0.347
same,glycan array binding signal (z-score),[17],-0.331
same,glycan array binding signal (z-score),[18],-0.311
same,glycan array binding signal (z-score),Neu5Gc(a2-6)GalNAc,-0.311
